SMILES strings stand for the structures. The whole screen tested about 52,000 compounds, of which about 1,700 (3.3%) were called active. The entries come from a sample that favours actives as a whole. Values without a mark were called inactive. Rule as the data show it: active = survival mostly below about 52% (no sharp cut-off); inactive = mostly above about 56%.

This test concerns Wild type. Briefly: growth inhibition of S. aureus wild type versus tarO mutant, primary screen, teichoic acid synthesis inhibitors, RN4220, OD600 (AID 463173). The following applies: S. aureus RN4220 wild type/DeltatarO growth, OD600, 18 h, active compounds read low, screened at 18.75 µg/mL (by protocol).
Consider `CCc1ccc(NC(=O)CC(NCc2cccnc2)C(=O)O)cc1` (configuration not stated), for which the survival is 74%.
Under `Cc1ccc(N2CC(NC(=O)c3ccc(S(=O)(=O)N4CCOCC4)cc3)CC2=O)cc1` (configuration not stated) stands 47%.
For `COc1ccc(-c2nn3c(-c4ccc(C)cc4)nnc3c3ccccc23)cc1`, the survival is 70%.
With `Cc1ccc(Cl)cc1N1CCN(C(=O)c2ccc(NC(=O)c3nsc4ccccc34)cc2)CC1`, the survival was 1% (active).
Under `COC(=O)c1ccccc1NC(=O)c1nc(-c2ccc(C)cc2)n2c1CCCCC2` stands 86%; under `CCOc1ccccc1CNC(=O)c1ccc2c(c1)N(Cc1ccc(C)cc1)CCS2`, 79%; under `CCOc1ccc(NC(=O)c2oc3ccccc3c2NC(=O)C(C)Oc2ccccc2)cc1` (configuration not stated), 94%.
With `O=C(NCC1CCN(Cc2ccccc2F)CC1)Nc1ccc(F)c(Cl)c1`, the survival was 73%.
Under `COCCCNC(=O)c1[nH]c2ccccc2c1Sc1ccc(C)cc1` stands 81%; under `CCCN1CCN(c2ncnc3sc(C(=O)Nc4ccc(N(CC)CC)cc4C)c(C)c23)CC1`, 128%; under `O=C1CC(c2ccc3c(c2)OCO3)CC2=C1C(c1ccncc1)Nc1ccccc1N2` (configuration not stated), 81%.
For `Cc1cccc(Cn2c(COc3ccccc3)nc3ccccc32)c1`, the survival is -11% (active).
The figure for `CCC(C(=O)Nc1ccc(C(C)=O)cc1)n1cnc2nc3c(cc2c1=O)CCCC3` (configuration not stated) is 63%.
Under `Cc1cc(Sc2ccc(Cl)cc2)nc2ccccc12` stands 50%; under `O=C(Nc1ccc(Cl)c(Cl)c1)N1CCC(c2ccccc2)C1` (configuration not stated), 71%; under `COc1ccccc1C(=O)Nc1c(C(=O)N2CCN(c3ccc(F)cc3)CC2)oc2ccccc12`, -2% (active).
Under `Cc1c(Cl)cccc1-c1ccc(/C=C(\C#N)c2nc3ccccc3[nH]2)o1` stands 8% (active); under `CC1CCN(S(=O)(=O)c2ccc3c(ccc(=O)n3CC(=O)NCc3ccc(Cl)cc3)c2)CC1`, 59%.
`Cc1cccc(OC(C)C(=O)N2CCC(c3nc4ccccc4o3)CC2)c1C` (configuration not stated): the survival was 74%.
The figure for `COc1ccc(OCCCn2c(C)nc3cc(C)c(C)cc32)cc1` is 67%; for `O=C(Cn1c(=O)nc(-c2ccccc2)c2ccccc21)NCc1ccccc1Cl` it is 73%; for `CCc1c(C)nc2nncn2c1Nc1ccc(C)c(F)c1` it is 83%.
The figure for `COc1ccc(OC)c(CNC(=O)C2CCN(S(=O)(=O)c3cn(C)cn3)CC2)c1` is 82%.
The figure for `COc1ccccc1C(=O)Nc1ccc(C(=O)OCc2cc(=O)n3ccsc3n2)cc1` is 72%.
`Cn1c(SCc2ccc(Br)cc2)nc2c([nH]c3ccccc32)c1=O`: the survival was 131%.
The figure for `CCc1ccc2oc(-c3cc(NC(=O)c4cccs4)ccc3Cl)nc2c1` is 12%; for `CCc1ccc(S(=O)(=O)NCc2nc3cccnc3n2Cc2ccccc2Cl)cc1` it is 83%.
Take `COc1c(C)cccc1C(=O)Nc1cccc2ccc(C)nc12`: the survival was -14% (active).
Turning to `CCOc1ccc(CN2CCN(Cc3ccc4c(c3)c3ccccc3n4CC)CC2)cc1`, the survival was -1% (active).
The figure for `COc1ccc(C2C=C(c3ccc(Cl)cc3)Nc3nc(-c4ccc(Cl)cc4)nn32)cc1` (configuration not stated) is 88%; for `COc1ccc(-c2nc(SCC(=O)Nc3ccccc3)c(-c3ccc(F)cc3)[nH]2)cc1OC` it is 58%; for `CCN1CCN(C(C)C(=O)NC(c2ccccc2)c2ccccc2)CC1` (configuration not stated) it is 113%.
The figure for `CCN(c1ccc(C)cc1C)S(=O)(=O)c1nnc(NC(=O)c2ccc(F)cc2)s1` is 20%.
On to `CCOC(=O)c1c(S(=O)(=O)N2CCCC(C(=O)Nc3ncccc3C)C2)c(C)n(C)c1C` (configuration not stated), for which the survival is 71%.
The figure for `COc1cccc(NS(=O)(=O)c2ccc3c(c2)N(C)C(=O)CC(=O)N3C)c1` is 78%.
Under `COc1ccc(C(=O)Nc2ccc(C(=O)OCc3cc(=O)n4nc(C5CC5)sc4n3)cc2)cc1` stands -3% (active).
The figure for `Cc1cccc(CNC(=O)C2CCN(c3nc4ccc(Cl)cc4[nH]3)CC2)c1` is 79%; for `Cc1ccc(-c2c(C(=O)NCc3ccc(F)cc3)oc(=O)c3ccccc23)cc1` it is 76%.
Take `Cc1ccc(CNc2ccc(-c3nc(-c4ccncc4)no3)cc2[N+](=O)[O-])cc1`: the survival was 87%.
As to `Cc1ccc2[nH]c(=O)c3cc(C(=O)N(CCCOC(C)C)Cc4ccco4)sc3c2c1`, the survival is 71%.
Take `CC1CCc2nc3ncn(Cc4ccccc4C#N)c(=O)c3cc2C1` (configuration not stated): the survival is 71%.
Under `CCOC(=O)c1cc(-c2ccccc2)n(-c2cccc(C(=O)Nc3cccc(SC)c3)c2)c1C` stands 0% (active).
The figure for `Cc1cccc(OC(=O)c2cc(-c3ccc(C)c(C)c3)on2)c1` is -7% (active); for `O=C(CSc1nc2c([nH]c3ccccc32)c(=O)n1-c1ccccc1)NCc1ccc(F)cc1` it is 87%; for `CCCCCOc1ccc(Cn2c(=O)oc3ccc(C)cc32)cc1OC` it is -6% (active).
Regarding `CCCN(CCC)CCCNC(=O)c1cc2c(-c3ccc(Cl)cc3)nn(C)c2s1`, the survival was 95%.
Under `COc1ccc(CC2C(=O)Nc3ccc(Br)cc32)cc1OC` (configuration not stated) stands 75%.
Under `Cc1cccc(C)c1NC(=O)CSc1ncc2c(n1)-c1ccc(Cl)cc1N(Cc1ccccc1)S2(=O)=O` stands -2% (active); under `CCN(CC)c1cc(NC2CCCCC2)c2c3c(onc13)-c1ccccc1C2=O`, 5% (active).
As to `Cc1ccc(NC(=O)CN2CCCN(Cc3cc(C)ccc3C)S2(=O)=O)c(Cl)c1`, the survival was 55%.
Under `COc1ccc(C)cc1NCc1nnc2n1CCCCC2` stands -3% (active); under `O=C(NC1CCCC1)c1ccc2c(=O)n(Cc3ccccc3)c(SCc3ccccc3)nc2c1`, 83%.
Consider `CC(C)CC(=O)n1nc(-c2ccco2)nc1NCc1ccc(Cl)cc1`, for which the survival was 83%.
Under `O=C(CN1C2=NCCN2c2ccccc21)C12CC3CC(CC(C3)C1)C2` stands 98%; under `O=C(Cn1nc(-c2ccc(Cl)cc2)ccc1=O)NCCc1ccccc1`, 45%; under `Cc1ccc2c(c1)cc1c(=O)n(Cc3ccc(Cl)cc3)nc(C)n12`, 97%.
Under `Cc1ccc(NC(=O)CSc2nnc3nc(C)cc(C)n23)cc1` stands 73%; under `Cc1ccc(Cn2c(=O)n(-c3ccc(C)c(C)c3)c(=O)c3c(C)c(C)sc32)cc1`, 46% (active); under `Cc1cc(Cl)ccc1NC(=O)CCn1nc(C)c2c(C)n(-c3ccccc3)nc2c1=O`, 68%.
Under `O=S(=O)(c1cc(Cl)ccc1Cl)N1CCCC1` stands 78%; under `Cc1cccc(NC(=O)CSC2=Nc3ccccc3C3=NC(CC(=O)NCc4cccs4)C(=O)N23)c1` (configuration not stated), 81%.
Take `Cc1ccc(S(=O)(=O)Cc2nc(-c3ccc(C(=O)NCCCOC(C)C)cc3)oc2C)cc1`: the survival was 75%.
With `COc1ccccc1NC(=O)CSc1nc(-c2ccccc2F)nc2cc(=O)[nH]n12`, the survival is 73%.
The figure for `CCOC(=O)c1ccc(NC(=O)c2ccc(-c3cccc(Cl)c3C)o2)cc1` is 59%; for `CC1=C(C(=O)Nc2cccc(C)c2C)C2(CCCCC2)OC1=O` it is 74%.
Under `CC(C)N(C(=O)CN1CCN(Cc2ccccc2)CC1)C(C)C` stands 107%; under `O=C(Nc1ccc(F)cc1)N1CCN(C(=O)c2nsc3ccccc23)CC1`, 14% (active); under `O=C(CSc1nc(-c2ccc(F)cc2)[nH]c1-c1ccccc1)Nc1ccccc1`, 70%.
Under `C=Cc1ccc(Cn2c(C(=O)O)c(CNCc3ccc(F)cc3)c3ccc(C)cc32)cc1` stands 68%; under `O=C(CSc1ccccc1)N1CCc2c([nH]c3ccccc23)C1c1ccc(Cl)cc1` (configuration not stated), 64%; under `O=C(Cn1cc(S(=O)(=O)c2ccccc2)c(=O)c2cc3c(cc21)OCO3)Nc1ccc(Cl)cc1`, 65%.
For `CCn1c(C(=O)NCc2cc(Br)ccc2OC)cc2oc3ccccc3c21`, the survival was 78%.
Under `CCOC(=O)c1c(C)oc2nc(C)nc(Nc3ccc(CC)cc3)c12` stands 115%; under `COc1ccccc1CCNC(=O)c1ccc2c(c1)c(C)c(C)n2Cc1ccc(Cl)cc1`, 77%; under `CC(C)(C)c1cn2ccc3ccccc3c2n1`, 113%.
The figure for `CCc1ccc(CNCc2c(C(=O)O)n(Cc3cccc(F)c3)c3cc(OC)ccc23)cc1` is 63%; for `CCc1ccc2nc(N(Cc3cccnc3)C(=O)c3cccs3)sc2c1` it is 127%; for `CCOc1cc(C#N)c(NC(=O)c2ccc(OC)c(S(=O)(=O)N3CCCCC3)c2)cc1OCC` it is 75%.
Under `COc1ccc(CNC(=O)C(CC(C)C)N2Cc3ccccc3C2=O)cc1` (configuration not stated) stands 134%; under `CCOc1ccc(NC(=O)CN2C(=O)c3ccccc3Sc3ccc(C(=O)OC)cc32)cc1`, 81%; under `COc1ccc(-c2cn3nc(N4CCCC(C(=O)Nc5ccc(Cl)cc5C)C4)sc3n2)cc1` (configuration not stated), 77%.
Consider `COc1ccc2c(c1)c1c(c(=O)n(-c3ccc(C)cc3)c(=O)n1CC(=O)NCc1ccc(C)cc1)n2C`, for which the survival is 70%.
For `Cc1cccc(-c2nc(N3CCN(c4ccc(F)cc4)CC3)c3ccccc3n2)c1`, the survival was 64%.
For `COc1ccc(NC(=O)c2c(NC(=O)c3ccncc3)sc3c2CCC(C(C)(C)C)C3)cc1` (configuration not stated), the survival is 47%.
The figure for `O=C(CS(=O)(=O)c1cccc2nsnc12)N1CCN(c2ccc(F)cc2)CC1` is 97%; for `CCn1c2ccccc2c2cc(NC(=O)COc3ccc(C)cc3C)ccc21` it is 8% (active); for `Cc1ccc(NC(=O)c2cc(S(=O)(=O)NC3CCCCC3)ccc2F)cc1Cl` it is -6% (active).
Under `Cc1nnc(NC(=O)CCCN2C(=O)/C(=C/c3cccs3)SC2=S)s1` stands 107%; under `CCCCn1c(=N)n(CCOc2ccccc2OC)c2ccccc21`, 81%; under `CCCN(CCC)CCNC(=O)c1cc2c(-c3ccc(Cl)cc3)nn(C)c2s1`, 81%.
Under `Cc1ccc2[nH]c3c(=O)n(CC(=O)NC(C)C)ncc3c2c1` stands 1% (active); under `Cc1cn2c(=O)cc(COc3ccccc3NC(=O)c3ccc(Cl)cc3)nc2s1`, 85%.

For the origin of these results see PubChem BioAssay AID463173 (ICCB-Longwood Screening Facility, Harvard Medical School, 2010).
